# A selection: hits, their analogues and other compounds. The true share with any hit is near 0.9%.
# CDC25B CDK2 inh – primary biochemical HTRF screen for blockers of M-phase inducer phosphatase 2 binding to CDK2/cyclin A. P30305+P24941. HTRF CDC25B-CDK2/CyclinA binding, anti-His/anti-Flag; stronger effect = higher value. z-score (concentration not given with the values). 94,000 compounds, 0.72% hits. AID 1259370, 2018; in the data active means z-score above about 3.2
# HIV TAR-Tat – TAR RNA-Tat peptide displacers, HIV-1, primary screen, biochemical, FRET, FAM/TAMRA-labeled Tat | z-score (concentration not given with the values) | 100,000 compounds, 0.6% hits | HIV-1 TAR RNA, Tat peptide displacement FRET; stronger effect = higher value | AID 1259389, 2018; active means z-score of 3 or more in at least 2 runs
# An asterisk follows results filed as active; nt = no result shown.
SMILES,CDC25B CDK2 inh,HIV TAR-Tat
CCSc1ccc(C(=O)Nc2sc3c(c2C(N)=O)CCC3)cc1,nt,0.08
CCOc1ccc(-n2ccc(=O)c(C(=O)Nc3ccc(OC)cc3OC)n2)cc1,2.3,0.54
Cc1nn(C(C)C(=O)NCCc2c[nH]c3ccccc23)c(=O)c2c1sc1ccccc12 (stereo not given),-1.7,2.5
O=C1C2N=NN(Cc3cccc(F)c3)C2C(=O)N1c1ccc(F)c(F)c1 (stereo not given),-0.34,0.99
Cc1c(C(=O)O)sc2ncnc(NCc3ccc4c(c3)OCO4)c12,nt,5*
COc1cccc2c1Oc1[nH]c(-c3ccc(O)cc3)nc(=S)c1C2,0.26,-0.64
CN1C(C(=O)Nc2sc3c(c2C#N)CCC3)=CC(c2ccco2)=NS1(=O)=O,-0.91,6.1*
Nc1ccc(-c2nc3ccc(-c4nc5ccc(N)cc5[nH]4)cc3[nH]2)cc1,9.9,nt
COc1cc(C2CC(c3c(O)n(C)c(=O)n(C)c3=O)=Nc3ccccc3S2)ccc1O (stereo not given),-1.7,1.2
C=CCSc1ncc(Cl)c(C(=O)Nc2sc3c(c2C(=O)OC)CCCC3)n1,-0.14,0.89
CCOc1c(C(=O)OC)sc2ccc(N)cc12,7.7*,-1.9
Cc1ccc(N2C(=O)c3ccccc3C2Nc2cccnc2)nc1 (stereo not given),12*,-0.5
O=C1CCSc2c1cccc2C(=O)N1CCOCC1,nt,1.3
CC(C(=O)NCc1ccco1)N1Cc2ccccc2C1=O (stereo not given),nt,0.05
COC(=O)c1cc2occc2n1CC(=O)Nc1ccc(F)cc1F,-0.87,0.5
Cc1nc2c(c(C)nn2C(C)(C)C)c(C)c1CCC(=O)NCC1CCN(CC(C)C)C1 (stereo not given),-0.91,1.2
CN(C)c1ccc(C(CNS(=O)(=O)c2ccc3c(c2)OCCO3)N2CCCC2)cc1 (stereo not given),nt,0.43
Cc1ccc(S(=O)(=O)NCCn2c(-c3ccccc3)nc3cccnc32)cc1,nt,-0.09
Cc1nnc(NC(=O)CSc2nc(-c3cccs3)nc3c2c(=O)n(C)c(=O)n3C)s1,-1.1,nt
O=C(Nc1cccc2nsnc12)c1nc(-n2cnnc2)ccc1Br,nt,2.5
CCOc1ccc(CN2CCN(Cc3ccc4c(c3)OCO4)CC2)cc1,8.4*,1.1
CCNC(=O)c1cn2c3c(ccc(Cl)c3c1=O)OC(C)C2 (stereo not given),nt,5.3
C=CCOc1ccc(CNc2ccc3[nH]c(=O)[nH]c3c2)cc1OC,1.2,-0.17
CCn1cnc2cc(NCc3cccc(Br)c3)ccc21,13*,0.37
CCCc1cc(=O)n2[nH]c(-c3ccco3)nc2n1,nt,1.3
SMILES,CDC25B CDK2 inh,HIV TAR-Tat
C[C@@H]1C(=O)[C@H](C)[C@@H](c2cccs2)N(C(=O)NC2CCCC2)[C@H]1c1cccs1,-2.3,-0.66
COc1cc(-c2oc3cc(O)cc(O)c3c(=O)c2OC[C@@H]2OC(O[C@@H]3O[C@@H](C)[C@H](O)[C@@H](O)[C@H]3O)[C@@H](O)[C@H](O)[C@@H]2O)ccc1O (stereo not given in full),nt,5
CC1(C)OC(=O)C(=Cc2ccc(OCc3ccc(F)cc3)c([N+](=O)[O-])c2)C(=O)O1,-1.6,nt
O=C(NC1CC1)c1ccc2cccc(O)c2n1,nt,1.7
COc1ccc(Br)cc1CNC(=O)Cn1nc(C)n2c(cc3occc32)c1=O,12*,1.1
CC1CCCC(NC(=O)C2CCCN(C(=O)c3cc4sccc4n3C)C2)C1C (stereo not given),-1.8,-0.83
Cc1cc2c(n1-c1ccc(C(=O)O)cc1)CCCC2,-0.92,1.3
O=C1c2ccccc2-c2onc3c(N4CCCCC4)cc(NCCN4CCOCC4)c1c23,1.9,6.4*
Cc1c(C(=O)O)sc2ncnc(Nc3ccc(F)c(Cl)c3)c12,nt,20*
COCCNc1cc(N2CCCCC2)c2noc3c2c1C(=O)c1ccccc1-3,1.7,8.1*
O=c1[nH]c(=S)[nH]c2sc3c(c12)CCCC3,-3.3,nt
C[C@](N)(Cc1ccc(O)cc1)C(=O)O,0.99,nt
Cc1ccc(C)n1-c1ccc(Cl)c(C(=O)NN)c1,19*,nt
NCCc1ccc(O)c(O)c1,-0.08,25*
CCOC(=O)C1=CS/C(=C2/C(=S)C(C)(C)Nc3cc(C)ccc32)S1,-3.3,1
Cc1c(NC(=O)NCCCN2CCOCC2)sc2nc3n(c(=O)c12)CCC(C)CC3 (stereo not given),10*,0.6

# Screens from PubChem.
